Source: PubChem
An excerpt weighted towards active compounds, which were near 2.7% of everything screened.
ERG Ets-DNA blk: ERG Ets/DNA interaction inhibition | P11308 | fluorescence polarization, His-ERG Ets domain / labelled DNA | Potency, µM (top dose mostly 76.9 µM), for the others: top-dose FP activity, negative = inhibition, actives largely listed as inhibitors | hit rate 0.028% among 370,000; active = well fitted inhibition curve with a large enough effect in the polarisation, with a control signal flat; inconclusive = small, poorly fitted or top-dose-only effect, or effect the other way, or a change in a side signal; inactive = no such curve, though single readings can be large or run the other way; the % refers to the polarisation;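 also: polarization taken with two DNA probes labelled with fluorescein and Texas red; potency is read from the fitted curve at half-maximal effect; % of control where 0% means no effect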
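His-tagged ERG Ets domain (1 uM in the protein solution; 300mM KCl, 50mM Tris-HCl, 1mM EDTA, 1mM DTT, pH 7.5) received compound, then a probe mix of 5 nM fluorescein-DNA and 100nM Texas-615-DNA. Fluorescence polarization was read for both dyes.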
A549 viability: kills or reduces viability of A549 cells in Nrf2 counter-screen; hit rate 0.16% among 390,000; A549 ARE-Fluc cells, CellTiter-Fluor viability, 18-24 h; Potency, µM (doses to about 46 µM), for inactives: at the top dose activity change, negative = cytotoxicity, hits mostly inhibitors; also: potency is read from the fitted curve at half-maximal effect; % is scaled to controls: 0 for no effect and ±100 for the full control effect
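A549 ARE-Fluc cells in 5% FBS OPTI-MEM, 5000 cells/well, rested 2 h then exposed to compounds in concentration-response for 18-24 h at 37 °C. Viability by CellTiter-Fluor fluorescence (Ex 405/Em 525) after 30 min; luciferase luminescence (BugLite, 15 min, RT) read afterwards.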
Nrf2 ARE act: activates Nrf2 signaling; hit rate 0.31% among 410,000; AREc32 ARE-luciferase reporter (MCF7-derived line), luminescence, 24 h; Potency, µM (top dose mostly 46.1 µM), inactives show at the top dose activation, actives largely listed as activators; also: potency is read from the fitted curve at half-maximal effect; % of control where 0% means no effect; nearly all actives have a fitted effect of over 65% in size
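Cells of the AREc32 ARE-luciferase line are plated in OPTI-MEM containing 5% FBS and left overnight at 37 deg C. Compounds are pinned in, incubation continues 24 hr, and firefly luciferase signal is then measured.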
Nrf2 inh: inhibitors of Nrf2 signaling; A549 ARE-Fluc reporter, luciferase luminescence, 18-24 h; Potency, µM (titrated, usually from 46 µM), for inactives: at the highest dose activity change, negative = inhibition, hits mostly inhibitors; hit rate 2.1% among 360,000; AID 504444; also: potency is read from the fitted curve at half-maximal effect; % is scaled to controls: 0 for no effect and ±100 for the full control effect; nearly all actives have a fitted effect of over 60% in size
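Nrf2 activity is the BugLite luminescence, read 15 min after reagent at room temperature, following CellTiter-Fluor cytotoxicity readout (30 min, 37C). Compound titrations were applied for 18-24 h to 5000 A549 ARE_Fluc cells/well in 5% FBS OPTI-MEM.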
12-LOX inh: blocks human arachidonate 12S-lipoxygenase; purified 12hLO, xylenol orange hydroperoxide absorbance; Potency, µM (titrated, usually from 108 µM), for the others: at the highest dose activity change, negative = inhibition, most hits filed as inhibitors; AID 1671190; hit rate 1.1% among 580,000; also: potency is read from the fitted curve at half-maximal effect; % is scaled to controls: 0 for no effect and ±100 for the full control effect
Target sequence (P18054 whole entry, looked up): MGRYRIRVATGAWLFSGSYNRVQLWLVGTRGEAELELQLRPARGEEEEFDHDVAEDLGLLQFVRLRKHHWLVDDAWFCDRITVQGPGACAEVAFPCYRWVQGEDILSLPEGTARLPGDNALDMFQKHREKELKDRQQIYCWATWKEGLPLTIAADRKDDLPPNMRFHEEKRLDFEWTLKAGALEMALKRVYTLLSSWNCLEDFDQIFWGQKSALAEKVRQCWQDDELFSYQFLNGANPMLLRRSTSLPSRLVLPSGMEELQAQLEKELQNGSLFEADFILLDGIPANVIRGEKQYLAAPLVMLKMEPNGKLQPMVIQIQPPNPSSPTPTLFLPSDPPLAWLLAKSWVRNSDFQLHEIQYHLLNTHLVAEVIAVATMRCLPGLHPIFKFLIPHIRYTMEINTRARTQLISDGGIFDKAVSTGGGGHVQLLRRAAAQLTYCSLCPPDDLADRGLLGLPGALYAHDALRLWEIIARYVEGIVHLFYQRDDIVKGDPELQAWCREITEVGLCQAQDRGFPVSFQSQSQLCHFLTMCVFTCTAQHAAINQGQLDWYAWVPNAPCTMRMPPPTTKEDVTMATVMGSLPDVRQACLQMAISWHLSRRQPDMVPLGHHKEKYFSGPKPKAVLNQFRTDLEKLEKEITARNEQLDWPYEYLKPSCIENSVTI
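Purified human 12hLO at 150 nM in 25 mM Hepes, 0.01% Triton X-100, pH 7.0, preincubated 15 min at room temperature with compound. Reaction started with 40 uM arachidonic acid, 30 min at room temperature. Hydroperoxide measured by Fe-xylenol orange, 573/405 nm absorbance ratio.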
LDHA block: LDHA (human) enzyme inhibition; purified LDHA, NADH/diaphorase-resazurin fluorescence; stronger effect = lower value; hit rate 0.15% among 480,000; AID 1347041; activity change, % (values are at about 110 or 230 µM); P00338; in the data active = activity change below about -30%; inconclusive = mostly about -25% to -30%;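 also: plate controls were DMSO wells for no effect and wells without enzyme for full effect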
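Remaining NADH was detected by diaphorase (0.133 mg/mL) converting 37 µM resazurin to fluorescent resorufin, read at 0 and 20 minutes. The preceding 5-minute room-temperature reaction used 2 nM LDHA, 0.2 mM sodium pyruvate and 0.06 mM NADH at pH 7.4.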
* marks the source's active call; other numbers are inactive results; [ ] = remark or other dose. Unless noted, calls follow the shape of the dose curve; as a rule, active = well fitted curve in the direction sought with a large enough effect; inconclusive = small, poorly fitted or top-dose-only effect, or another doubt; inactive = no such curve, though single readings can be large; an effect the other way counts as inactive or inconclusive.

For O=C(CSc1nnc2ccc(-c3ccco3)nn12)NC1CCCCC1 the results were 12-LOX inh inconclusive and LDHA block -4.
Screening COC(=O)/C(=C/c1ccco1)NC(=O)c1ccccc1 returned ERG Ets-DNA blk -2%, A549 viability 11%, Nrf2 ARE act inconclusive, Nrf2 inh 3%, 12-LOX inh -1% and LDHA block -6.
CCCCCC(C)NC(=O)C1CC2CCC1C2 (stereo not drawn) was read as 12-LOX inh 46% and LDHA block -6.
Screening CCCCC(CC)CNC(=O)CCNC(=O)c1ccccc1 (stereo not drawn) returned 12-LOX inh -13% and LDHA block -3.
Cc1onc(-c2ccccc2)c1C(=O)NC(=S)NNC(=O)c1cc(-c2ccc(F)cc2)n[nH]1 was read as ERG Ets-DNA blk 0%, A549 viability -4%, Nrf2 ARE act 1%, Nrf2 inh inconclusive, 12-LOX inh 45µM* and LDHA block -21.
For COc1ccc(CCn2c(CCCOc3ccc(Cl)cc3Cl)n[nH]c2=S)cc1OC the results were 12-LOX inh inconclusive and LDHA block -5.
CC(C)NC(=S)N/N=C1\CCCCC1C1CCCCC1 (stereo not drawn) was read as ERG Ets-DNA blk -3%, A549 viability -30%, Nrf2 ARE act -1%, Nrf2 inh inconclusive, 12-LOX inh 22µM* and LDHA block 3.
Screening CC(C)(C)c1ccc(OCCn2c(CCNC(=O)C3CCCCC3)nc3ccccc32)cc1 returned A549 viability -29%, Nrf2 inh 18µM* and LDHA block -1.
`C[N+]1(CC(=O)OCCCC2CCCCC2)CCCC1` gave ERG Ets-DNA blk 5%, A549 viability 10%, Nrf2 ARE act 2%, Nrf2 inh 0%, 12-LOX inh 2% and LDHA block -5.
`O=C(Nc1ccc(Br)c(Cl)c1)C1CC1` gave ERG Ets-DNA blk -4%, A549 viability -10%, Nrf2 ARE act 2%, Nrf2 inh 15µM*, 12-LOX inh -34% and LDHA block -7.
Screening COc1ccc(NS(=O)(=O)c2cc(NC(=O)C3CC3)ccc2N2CCCCC2)cc1 returned ERG Ets-DNA blk 9%, A549 viability -15%, Nrf2 ARE act 1%, Nrf2 inh 16µM*, 12-LOX inh 5% and LDHA block -2.
`N#CCCN1CCN(C(C(=O)O)c2c(-c3ccccc3)[nH]c3ccccc23)CC1` (stereo not drawn) gave 12-LOX inh -4% and LDHA block 5.
For Cc1ccc(OCC(=O)N/N=C/C=C/c2ccco2)c(Br)c1 the results were ERG Ets-DNA blk 2%, A549 viability 0%, Nrf2 ARE act 26%, Nrf2 inh -5%, 12-LOX inh 40µM* and LDHA block -6.
`N#Cc1cccn1-c1nccc(-c2cccs2)n1` gave ERG Ets-DNA blk -2%, A549 viability -1%, Nrf2 ARE act 4.5µM*, Nrf2 inh inconclusive, 12-LOX inh -3% and LDHA block -3.
`O=C(NCc1ccc(Cl)cc1)N1CCN(Cc2ccccc2)CC1` gave ERG Ets-DNA blk 16%, A549 viability -15%, Nrf2 ARE act 0%, Nrf2 inh 23µM*, 12-LOX inh inconclusive and LDHA block -10.
Screening Cc1ccc(C)c(NC(=O)CSc2nnc(CCNC(=O)OC(C)(C)C)o2)c1 returned ERG Ets-DNA blk 1%, A549 viability 13%, Nrf2 ARE act 0%, Nrf2 inh -4%, 12-LOX inh -19% and LDHA block 1.
CC1(c2ccc(OCC#N)cc2)C=C(c2ccc(OCC#N)cc2)n2nc(C(F)(F)F)nc2N1 (stereo not drawn) was read as ERG Ets-DNA blk -13%, A549 viability inconclusive, Nrf2 ARE act 11%, Nrf2 inh 23µM*, 12-LOX inh -2% and LDHA block 2.
For CC(=O)c1ccc(N=Nc2ccc(C)cc2)cc1 the results were ERG Ets-DNA blk 1%, A549 viability 3%, Nrf2 ARE act 0%, Nrf2 inh inconclusive, 12-LOX inh 20% and LDHA block -7.
Screening CC(C)COc1ccc(/C=C(/C#N)c2nc3ccccc3[nH]2)cc1 returned 12-LOX inh 47% and LDHA block 3.
For CC(C)CSc1n[nH]c(=S)s1 the results were ERG Ets-DNA blk -14%, A549 viability -3%, Nrf2 ARE act 6%, Nrf2 inh -14%, 12-LOX inh 22µM* and LDHA block -2.
`CCCc1nc2c(C)cc(Br)cn2c1Cc1ccsc1` gave Nrf2 ARE act 16%, 12-LOX inh inconclusive and LDHA block 5.
Screening CCOC(=O)C1=C(C)C(c2ccc(OC)cc2)NC(=S)N1 (stereo not drawn) returned ERG Ets-DNA blk 2%, A549 viability 0%, Nrf2 ARE act -1%, Nrf2 inh -11%, 12-LOX inh 0% and LDHA block 0.
`COC(=O)[C@@H]1Cc2ncn(Cc3ccc(Cl)cc3)c2CN1C(=O)c1ccc(C(F)(F)F)cc1` gave 12-LOX inh 49%.
`Cc1ccc(OCCN2CCN(C(=O)CCC(=O)Nc3nnc(CC(C)C)s3)CC2)cc1` gave ERG Ets-DNA blk 1%, A549 viability -11%, Nrf2 ARE act 2%, Nrf2 inh 10µM*, 12-LOX inh 206% and LDHA block -1.
COc1ccc(NC(=O)/C(C#N)=C/c2cc(C)n(-c3ccc(N4CCOCC4)c([N+](=O)[O-])c3)c2C)cc1 was read as ERG Ets-DNA blk 17%, A549 viability -12%, Nrf2 ARE act -1%, Nrf2 inh 6.5µM*, 12-LOX inh -21% and LDHA block -7.
Screening O=C(COC(=O)c1cc(-c2ccc(F)cc2)nc2ccccc12)NC1CC1 returned 12-LOX inh -10% and LDHA block -6.
Screening CCc1ccc(NC(=O)Nc2ccsc2C(=O)OC)cc1 returned ERG Ets-DNA blk 8%, A549 viability -17%, Nrf2 ARE act 13µM*, Nrf2 inh inconclusive, 12-LOX inh inactive and LDHA block -1.
Screening CCSc1ccc(N)cc1 returned 12-LOX inh inconclusive and LDHA block 0.
CC(=O)NS(=O)(=O)c1ccc(NC(=O)c2cccc(S(=O)(=O)N3CCc4ccccc43)c2)cc1 was read as ERG Ets-DNA blk 0%, A549 viability 1%, Nrf2 ARE act 0%, Nrf2 inh 3%, 12-LOX inh -5% and LDHA block -2.
`C=CCNC(=S)N/N=C/c1cn(-c2ccccc2)nc1-c1ccc(OC)cc1` gave A549 viability 11%, Nrf2 ARE act 2%, Nrf2 inh 1%, 12-LOX inh 40µM* and LDHA block -5.
O=C1/C(=C\c2ccccc2)CN(C(=O)CCN2CCCCC2)C/C1=C/c1ccccc1 was read as A549 viability -5%, Nrf2 ARE act -4%, Nrf2 inh 4%, 12-LOX inh -17% and LDHA block 3.
For Cc1cccc(OCC2(CNCC3CCCC3)C[C@@H](O)[C@@H](O)C2)n1 (stereo partly drawn) the results were 12-LOX inh -15%[176 µM].
Screening Cc1ccc2c(=O)c(-c3nc(-c4ccc(Cl)cc4)no3)cn(CC(=O)NCc3ccco3)c2n1 returned 12-LOX inh 20µM* and LDHA block -6.
